# Results: the supplement of paper PMC5407854, “Inhibitor of ppGalNAc-T3-mediated O-glycosylation blocks cancer cell invasiveness and lowers FGF23 levels” (eLife, 2017)
# Over roughly 1,700 compounds, “T3 sensor activation Q score (MG/GFP ratio z-score vs DMSO controls)” has its median near 0.25; the highest 2% begin near 1.9. The list comes from a sample in which the highest values are over-represented; it also holds similar structures and randomly drawn compounds.
# Test system: ppGalNAc-T3 sensor
# Test: T3 sensor activation Q score (MG/GFP ratio z-score vs DMSO controls) (SD units); higher = more sensor activation (inhibition of ppGalNAc-T3 glycosylation)
# Conditions: HEK293 sensor cells; 10 µM; 6 h
# Method: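 Cells were treated with compound at 10 uM for 6 h, then MG/GFP ratio was read by flow cytometry (10,000 cells per well, duplicate wells). Q = (R - R_neg)/SD_neg relative to DMSO vehicle controls; the signal rises when the glycosyltransferase is inhibited.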
row,Compound,T3 sensor activation Q score
1,Cc1ccc(-n2nnnc2-c2cccnc2)cc1,-0.15
2,COc1cc2c(Nc3ccc(Br)cc3F)ncnc2cc1OCC1CCN(C)CC1,2.1
3,CC(C)CCCCCCCCCCCCC(=O)NCC(=O)NC1C(C)OC(Nc2ncnc3nc[nH]c23)C(O)C1O (stereo not drawn),-1.5
4,COc1cc2ncnc(Nc3ccc(F)c(Cl)c3)c2cc1OCCCN1CCOCC1,1.2
5,C#CC1(O)CCC2C3CCC4=Cc5oncc5CC4(C)C3CCC21C (stereo not drawn),0.1
6,Cc1cc2nc(CS)[nH]c2cc1C,-1.1
7,COC1C(=O)CCC2(CO2)C1(O)C1(C)OC1CC=C(C)C (stereo not drawn),-1.6
8,CC(=O)NCCCOc1ccc([N+](=O)[O-])cc1Cl,-0.6
9,Clc1nnc2c3ccccc3ccn12,0.05
10,O=c1[nH]c(SCc2ccccc2[N+](=O)[O-])nc2nc[nH]c12,0.3
11,CC1CC(C)(C)NC2(CCCC2)N1 (stereo not drawn),-0.6
12,Nc1cc(=O)[nH]c2ncnn12,-0.15
13,O=C(Nc1ccc(Nc2ccncc2)cc1)c1ccc([N+](=O)[O-])cc1,0.75
14,COc1cccc(/C=C2\CCc3ccccc3C2=O)c1,-0.1
15,O=C(O)C(=O)Nc1ncn[nH]1,-1.75
16,CS/C(=N\S(=O)(=O)c1ccccc1)NNC(=O)c1c(-c2c(Cl)cccc2Cl)noc1C,0.65
17,CN(C)CCCN1c2ccc3ccccc3c2Sc2cccc(Cl)c21,-0.4
18,O=C(Nc1cccc([N+](=O)[O-])c1)c1cccc(C(=O)Nc2cccc([N+](=O)[O-])c2)c1,-0.25
19,O=C(c1ccc(OCCN2CCCCC2)cc1)c1c(-c2ccc(O)cc2)sc2cc(O)ccc12,2.7
20,C(=N\n1cnnc1)/c1ccc2c(c1)CCC2,0.05
21,CC(C)(C)N1CC(OC(N)=O)C1,1.65
22,O=C1/C(=C\c2ccc([N+](=O)[O-])cc2)CCc2ccccc21,0.4
23,O=S(=O)(c1ccc2c(c1)CCCN2)N1CCC[C@H]2CCCC[C@@H]21,0.2
24,CC1=CC2C(C(O)CC3(C)C2CC(C)C32OCOC23COCO3)C2(C)CC(=CO)C(=O)C=C12 (stereo not drawn),-3.35
25,Nc1ccc(S(=O)(=O)NCC2CCCCO2)cc1 (stereo not drawn),1.6
26,CCc1noc2cc(-c3ccccc3)n(C)c(=O)c12,0.35
27,O=C(Nc1ccc2ncccc2c1)Nc1ccc2ncccc2c1,0.15
28,COc1cc(NC(C)=O)c2ncccc2c1NC(C)=O,1.2
